Several values for one entry are separate records, joined by “and”; a condition that tells them apart may be missing. Equal values may be shown once. This is part of a sample that, as a whole, favours compounds with a hit. Of some 79,000 tested, about 15% had one in any assay. Unmarked numbers belong to inactive results. Activity calls are given as the source filed them. No stated cut-off is given here; in the data, active means growth inhibition above about 70%; inactive means the rest.
Legend:
[1] = NCI Yeast Anticancer Drug Screen. Data for the rad50 strain (AID 155);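 further: 0% = growth of vehicle-only cultures of the same strain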; settings: S. cerevisiae rad50 strain growth inhibition, active compounds read high
Procedure, shortened: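 Genetically altered yeast (DNA repair pathway); compound treatment; growth inhibition vs vehicle ctrl.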

[2] = NCI Yeast Anticancer Drug Screen. Data for the mec2-1 strain (AID 157); settings: S. cerevisiae mec2-1 strain, active compounds read high
Procedure, shortened: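 Compounds were applied to mec2-1 yeast cells. Their growth was then compared with that of vehicle-treated cultures to give growth inhibition.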

[3] = NCI Yeast Anticancer Drug Screen. Data for the sgs1 mgt1 strain (AID 161);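 further: 0% = growth of cultures given vehicle only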; settings: S. cerevisiae sgs1 mgt1 strain, active compounds read high
Procedure, shortened: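 Compounds are added to genetically altered yeast, and growth is compared with cultures given vehicle alone to give percent inhibition.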

[4] = NCI Yeast Anticancer Drug Screen. Data for the cln2 rad14 strain (AID 165);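 further: 0% = growth equal to vehicle treated cultures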; settings: S. cerevisiae cln2 rad14 strain, active compounds read high
Procedure, shortened: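 Strain: cln2 rad14 yeast, altered in cell cycle control and DNA damage repair. Read-out: growth inhibition vs vehicle.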

[5] = NCI Yeast Anticancer Drug Screen. Data for the bub3 strain (AID 167); settings: S. cerevisiae bub3 mutant strain, active compounds read high
Procedure, shortened: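 Yeast carrying a defined mutation is treated with each compound, and growth is compared with that of vehicle-exposed cells to give inhibition.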

[6] = NCI Yeast Anticancer Drug Screen. Data for the mlh1 rad18 strain (AID 175); settings: S. cerevisiae mlh1 rad18 strain growth inhibition, active compounds read high
Procedure, shortened: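 A repair-deficient yeast strain is exposed to test compound, and growth is scored relative to vehicle-treated controls.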

[7] = at 5.0 µM (retest, dose inferred, filed as 0.5)
[8] = at 50.0 µM (retest, dose inferred, filed as 5.0)

Structure (SMILES)	growth inhibition [1, 7]	growth inhibition [1, 8]	growth inhibition ([1]; at 50.0 µM)	growth inhibition [2, 7]	growth inhibition [2, 8]	growth inhibition ([2]; at 50.0 µM)	growth inhibition [3, 7]	growth inhibition [3, 8]	growth inhibition ([3]; at 50.0 µM)	growth inhibition [4, 7]	growth inhibition [4, 8]	growth inhibition ([4]; at 50.0 µM)	growth inhibition [5, 7]	growth inhibition [5, 8]	growth inhibition ([5]; at 50.0 µM)	growth inhibition [6, 7]	growth inhibition [6, 8]	growth inhibition ([6]; at 50.0 µM)
CC(C)(C)C1=CC(=C/C=C/c2cc(C(C)(C)C)[o+]c(C(C)(C)C)c2)C=C(C(C)(C)C)O1	99% (active)	93% (active)	67.3%	99% (active)	96% (active)	95.6% (active)	99% (active)	94% (active)	52.5%	99% (active)	94% (active)	96% (active)	99% (active)	94% (active)	94.3% (active)	99% (active)	95% (active)	37.5%
CCC1CC2CCC(O2)C(C)C(=O)OC(C)CC2CCC(O2)C(C)C(=O)OC(CC)CC2CCC(O2)C(C)C(=O)OC(C)CC2CCC(O2)C(C)C(=O)O1 (configuration not stated)	-7%	71% (active)	82.3% (active)	23%	88% (active)	84.5% (active)	-1%	74% (active)	80.7% (active)	25%	79% (active)	66.2%	-4%	79% (active)	79.2% (active)	-15%	85% (active)	73.2% (active)
CCCCCCCCC(=O)[O][Hg][c]1ccccc1	99% (active)	99% (active)	99.5% (active)	100% (active)	100% (active)	99.7% (active)	100% (active)	99% (active)	99.7% (active)	99% (active)	99% (active)	99.3% (active)	99% (active)	100% (active)	99.1% (active)	99% (active)	100% (active)	99.5% (active)
CCOC(=O)C1=C(C)NC(=O)NC1c1ccc(N(CCCl)CCCl)cc1Cl (configuration not stated)	6%	78% (active)	38.6%	46%	59%	44.1%	-3%	34%	24.9%	-8%	74% (active)	-10.8%	13%	97% (active)	92.6% (active)	3%	88% (active)	78.5% (active)
O=C1C(=O)c2cccc3cccc1c23	8%	79% (active)	64.2%	8%	51%	30.4%	3%	34%	21.1%	6%	50%	-3.15%	13%	82% (active)	13.2%	1%	63%	22.9%
COC(=O)C(Cl)(Br)CCl (configuration not stated)	13%	85% (active)	68.5%	6%	86% (active)	79.7% (active)	4%	49%	42.1%	3%	65%	12.3%	9%	95% (active)	43%	8%	81% (active)	38.7%
O=C1C=CC(=O)N1c1cccc2ccccc12 (tested in a mixture with another compound)	-1%	1%	10.3%	-39%	-1%	2.7%	0%	2%	9.1%	-1%	3%	15.8%	-8%	-5%	61%	-1%	-1%	12.2%
N#CC(C#N)=Cc1cc(Cl)ccc1O	11%	79% (active)	56% and 4.55%	-14%	44%	45.5% and 17.9%	2%	58%	46% and 65.7%	4%	30%	40.7% and -4.9%	31%	64%	20.7% and 2.2%	8%	71% (active)	65.8% and 39.8%
CC1=[N+](Cc2cc(C)cc(C)c2O)CCCC1	-5%	4%	-5.5%	-8%	-9%	-7.45%	-5%	-57%	41.2%	-2%	-4%	-3%	-8%	-1%	1.2%	-13%	-8%	-24.7%

Reference: PubChem BioAssay (NCI)
